Source: PubChem BioAssay (National Center for Advancing Translational Sciences (NCATS))
HCV inhibitor: inhibitors of hepatitis C virus infection | Huh7.5.1 HCVcc-Cre infection, luciferase reporter, 44 h | Potency, µM (top dose mostly 41.8 µM), inactives show top-dose activity change, negative = inhibition, actives largely listed as inhibitors | 3.4% of 340,000 active | AID 651820; active = well fitted inhibition curve with a large enough effect; inconclusive = small, poorly fitted or top-dose-only effect, or another doubt; inactive = no such curve, though single readings can be large or run the other way; note: potency is the fitted concentration of half-maximal effect
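Infectious HCV cell culture screen: compound-treated cells (1,000/well, pre-plated 4 h) are infected with HCVcc-Cre at roughly 0.5 moi and grown 44 h. Infection is quantified by luciferase signal after 15 min substrate incubation at room temperature.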
Vaccinia Venus: inhibitors of vaccinia virus (Venus reporter). 0.46% of 330,000 active. Potency, µM (titrated, usually from 36.5 µM), for the others: at the highest dose activity change, negative = inhibition, hits mostly inhibitors. Vaccinia virus Venus reporter expression, fluorescence; calls by dose curve; tested in A549 cells; note: potency is the fitted concentration of half-maximal effect; nearly all actives have a fitted effect of over 30% in size
VACV mCherry inh: vaccinia inhibition (mCherry reporter) | Vaccinia virus mCherry reporter infection, fluorescence | Potency, µM (highest dose often 36.5 µM), without a hit: at the highest dose activity change, negative = inhibition, usual class: inhibitors | 0.63% of 310,000 active; calls by dose curve; tested in A549 cells; note: potency is the fitted concentration of half-maximal effect; nearly all actives have a fitted effect of over 35% in size
HCMV antiviral: human cytomegalovirus inhibition | HFF cells, HCMV-luciferase reporter, 72 h; hits give low values | activity change, negative = inhibition, % at 57.5 µM | 4.5% of 410,000 active | AID 1259415; in the data active = activity change below about -60%; inconclusive = no clear call, values can overlap the other calls; inactive = above about -39%
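Inhibition of viral replication was scored as loss of reporter luminescence in HFFs infected with HCMV-luciferase (MOI 1 PFU/cell) for 72 h; compounds tested at 2 doses, normalized to buffer and Salinomycin controls.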
FMDV inh: antivirals against foot and mouth disease virus. FMDV antiviral cell-based qHTS. AID 1159524. Potency, µM (titrated, usually from 57.9 µM), for inactives: top-dose activity change, negative = inhibition, usual class: inhibitors. 1.2% of 410,000 active; calls by dose curve; tested in HEK293T cells; note: read-out not given here; potency is the fitted concentration of half-maximal effect; nearly all actives have a fitted effect of over 45% in size
* marks the source's active call; other numbers are inactive results; i = inactive; ? = inconclusive; nt = no result shown; + = active, no number; [ ] = dose if it differs, or a comment. Most compounds without a hit are left out; they make up all but 7.3% or so of the library. % is set by controls: 0 for no effect and ±100 for the full control effect.

SMILES | HCV inhibitor | Vaccinia Venus | VACV mCherry inh | HCMV antiviral | FMDV inh
CC1(C)CN2C(c3ccc(Cl)cc3)N2C1 (configuration not stated) | 7.5% | -3.2% | -9.4% | -74.7* | 16.9%
Cc1ccc(NC(=O)Cn2c(=O)oc3cc(S(=O)(=O)N4CCC(C)CC4)ccc32)cc1C | ? | ? | -25.8% | -68.6* | -11.7%
COc1cccc(NC(=O)Nc2cccnc2)c1 | 19.3% | nt | nt | -26.5 | 47.3%
Cc1nn(-c2ccc(N3CCCC3)nn2)c(C)c1CCC(=O)N1CCN(c2ccccc2F)CC1 | nt | -9.8% | -2.7% | -61.5* | -14.8%
NC(=O)C1(N2CCCCC2)CCN(Cc2nc(-c3cccs3)no2)CC1 | -13.2% | nt | nt | -31.4 | 35.5µM*
O=c1ccn2c(n1)OC1CC2OC1COC(c1ccccc1)(c1ccccc1)c1ccccc1 (configuration not stated) | nt | nt | nt | -1.0 | nt
O=C(CF)NC(NC(=S)Nc1cccc([N+](=O)[O-])c1)C(Cl)(Cl)Cl (configuration not stated) | -7.7% | nt | nt | -69.8* | -24.3%
CCn1nc(C)cc1C(=O)OCC(=O)c1ccc(Cl)cc1 | 2.3% | -1.1% | -7.0% | 15.6 | -0.8%
CCn1cc(C(=O)NCc2ccccc2Cl)c(=O)c2cc(S(=O)(=O)N3CCCCC3)ccc21 | nt | -0.7% | i | 18.9 | -19.4%
CN(C)CCCNC(=S)Nc1ccc(Oc2ccccc2)cc1 | ? | -8.0% | -26.3% | ? | 8.8%
O=C(c1ccc(Cl)cc1)N1CCCCC(Sc2nnc(-c3ccc4c(c3)OCO4)o2)C1=O (configuration not stated) | -2.5% | nt | nt | -66.7* | 10µM*
O=C(NCCCCc1ccccc1)Nc1cccc(F)c1 | -9.8% | -24.0% | -17.0% | ? | 2.0%
CC(C)(CNC(=S)NCCc1ccccc1)CNC(=S)NCCc1ccccc1 | ? | nt | nt | -93.4* | ?
COc1ccc(CNC(=O)Cn2c(=O)oc3cc(S(=O)(=O)N4CCCC4)ccc32)cc1 | -21.3% | -12.6% | -9.2% | -34.1 | 2.7%
CN(C)S(=O)(=O)c1cccc(C(=O)Nc2ccc(S(=O)(=O)N3CCCC3)cc2)c1 | -12.1% | nt | nt | -20.1 | -20.5%
Cn1c(=O)[nH]c(=O)c2c1nc([N+](=O)[O-])n2Cc1ccccc1 | -83.5% | 10µM* | ? | -97.2* | 7.94µM*
COc1ccc(CCN(C)CC(O)c2ccccc2)cc1OC (configuration not stated) | -7.7% | -6.1% | -1.8% | -73.9* | -6.2%
CN1CCN(c2nc(N3CCN(CCO)CC3)nc3ccccc23)CC1 | ? | -12.2% | -14.0% | -18.4 | -0.3%
Cc1nc2cc(N3CCCCC3)c(NC(=O)c3ccncc3)cc2c(=O)n1Cc1ccccc1 | -15.4% | -14.1% | -25.1% | 31.7 | 32.3%
C[C@@H]1CC2[C@@H]3CC[C@H]4CC(=O)CC[C@]4(C)C3=CC[C@]2(C)[C@@]1(O)C(=O)CO (some centres not stated) | ? | -6.9% | -14.4% | -100.9* | ?
Cn1c(=O)c(-c2cccc(C#N)c2)nc2cnc(Oc3ccccc3)nc21 | nt | nt | nt | nt | -7.1%
CCCS(=O)(=O)c1nc(S(=O)(=O)c2ccc(C)cc2)c(NCc2ccccc2)s1 | nt | -10.0% | i | -39.2 | 17.4%
COc1ccc(-c2c(C(=O)c3ccc(Br)cc3)[nH]c(N)c2C(=O)NCCc2c[nH]c3ccccc23)cc1OC | nt | nt | nt | 66.8 | nt
Clc1cccc(Cl)c1Cn1cnc2c(N3CCCCCC3)ncnc21 | ? | -12.7% | i | -81.1* | nt
Nc1nc(COC(=O)CCC(=O)c2ccccc2)nc(Nc2ccccc2)n1 | -10.0% | -5.6% | i | 5.3 | -6.0%
SMILES | HCV inhibitor | Vaccinia Venus | VACV mCherry inh | HCMV antiviral | FMDV inh
CN(C)C(=O)CSc1nnc(-c2cc(-c3cccs3)nc3ccccc23)o1 | ? | 5.01µM* | nt | -0.9 | -17.3%
COc1cccc(CNC(=O)Cn2c(=O)oc3cc(S(=O)(=O)N4CCC(C)CC4)ccc32)c1 | nt | -12.0% | -16.6% | -15.6 | -24.5%
CCCC/C(C)=N/NC(=O)CN(c1ccc(Br)cc1)S(=O)(=O)c1ccccc1 | 11.9% | -11.3% | -1.5% | -16.2 | -11.4%
CC(C)(C)S(=O)N1Cc2ccc(CO)cc2[C@H]1CCO (some centres not stated) | 6.9% | -10.7% | 4.3% | 17.2 | -14.2%
C/C(=N\NC(=O)CN(c1ccccc1)S(=O)(=O)c1ccccc1[N+](=O)[O-])C(C)(C)C | 3.8% | -8.8% | -6.4% | -62.9* | 1.1%
C[N+](C)(C)CCCCCC[N+](C)(C)C | -2.5% | -10.2% | -9.9% | -0.6 | -23.9%
C/C=C(\C)C(=O)OC1CC(C)(C)C[C@H]2C3=CC[C@@H]4[C@@]5(C)CCC(O[C@@H]6O[C@@H](C(=O)O)[C@@H](O)C(O[C@@H]7OC[C@H](O)[C@@H](O)[C@@H]7O[C@@H]7OC(CO)C(O)[C@@H](O)[C@@H]7O)C6O[C@@H]6OC(CO)C(O)C(O)C6O)[C@@](C)(CO)[C@@H]5CC[C@]4(C)[C@]3(C)CC(O)[C@@]12CO (some centres not stated) | 11.2µM* | ? | -8.4% | ? | -17.8%
Cc1c(S(=O)(=O)N2CCCCC2)c(=O)n(C)c(=O)n1C | 11.5% | -9.0% | -3.4% | -30.7 | -18.2%
Cc1nn(C)c(C)c1N1C(=O)c2cccc3c(Br)ccc(c23)C1=O | ? | 8.9% | i | -73.7* | ?
O=[N+]([O-])c1cccc2c([As](=O)(O)O)cccc12 | ? | -14.3% | i | -73.5* | -5.1%
CCCN1CCC(=O)N(CCC#N)CC1 | nt | -14.3% | i | nt | nt
Cc1ccc(Nc2nc(N)nc(CCl)n2)c(C)c1 | 0.501µM* | nt | nt | -102.7* | 15.9%
O=C1C(=O)c2ccccc2C(O)=C1c1cccc([N+](=O)[O-])c1 | -16.9% | 0.3% | -28.8% | -66.3* | 39.8µM*
OCCN1CCN(c2ncnc3ccc(Br)cc23)CC1 | 0.4% | -10.1% | i | -78.3* | -23.7%
OCCN1CCN(c2nc(-c3ccccc3)c3cc(Br)ccc3n2)CC1 | -13.4% | -9.8% | ? | -61.6* | -8.2%
Cc1ccc(C)c(N2CCN(C3CCCCC3NS(=O)(=O)c3ccccc3)CC2)c1 (configuration not stated) | 11.2µM* | nt | nt | nt | ?
Cc1cccc(/C(N)=N/OC(=O)CCCc2ccccc2)c1 | 7.1% | -6.0% | i | 46.8 | 15.1%
Cc1ccc(OCc2cc(C(=O)N(C)Cc3cnn(C)c3)no2)cc1C | nt | -11.4% | -11.8% | 36.0 | 40.5%
CC(=O)n1c2ccccc2c2nc3ccccc3nc21 | -0.9% | nt | nt | nt | 72.4%
CCCCCCCOc1ccc(OC(=O)c2cccnc2)cc1 | ? | 6.2% | -0.7% | -6.1 | nt
O=C1/C(=C/c2ccncc2)N2CCC1CC2 | -11.6% | ? | -12.4% | 3.8 | 10.0%
Cc1ccc(S(=O)(=O)CCC(=O)Nc2nnc(-c3cccs3)o2)cc1 | -14.0%[8.37 µM] | ? | 10µM* | -6.8 | -9.9%
CCC(Cc1ccccc1)NC(=O)CN1C(=O)CSc2ncccc21 (configuration not stated) | 12.6µM* | -1.5% | i | -24.0 | -16.6%
CC1CCC2(CC1)NC(=O)N(CC(=O)Nc1cccc(S(=O)(=O)N3CCCCC3)c1)C2=O (configuration not stated) | 25.1µM* | nt | nt | -25.6 | -24.6%
C=CC(=O)Nc1cccc(Oc2ccnc(Nc3ccc(N4CCN(C)CC4)cc3)n2)c1 | -21.4% | 3.55µM* | ? | -21.5 | -20.8%
CCc1ccc(CN(C)C(=O)CCc2nc3ccccc3n(-c3ccc(OC)cc3)c2=O)cc1 | ? | ? | ? | -68.3* | ?
